# Test results: paper PMC9911399, “Two distinct binding modes provide the RNA-binding protein RbFox with extraordinary sequence specificity”
# Numbering of substitutions follows the chain as printed; changes in the protein carry UniProt numbers. The full ranking holds about 16,000 sequences; the median of “ka relative to ugcaugu” is about 0.096, and the highest 2% start at about 0.35. For the sample, the highest values were picked, then their nearest neighbours and some sequences at random.
# T1: RBFOX1 RRM RbFoxmut (Fox-RRM*) (Homo sapiens, UniProt Q9NWB1 109-208, R118D;E147R;N151S;E152T)
# T1 sequence: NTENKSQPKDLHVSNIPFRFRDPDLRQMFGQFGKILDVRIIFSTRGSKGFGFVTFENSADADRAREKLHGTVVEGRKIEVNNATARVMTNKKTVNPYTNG
# B1: GGCCGCA (DNA:RNA)
# RNA: GGGAGACCGGAAUUCAGAUUGUCCGGCCGCAUUAAAUCCCGUCGUAGCCACCA
# DNA 1: CAATCTGAATTCCGGTCTCCC
# DNA 2: TGGTGGCTACGACGGGATT
# B2: CCUGUUG (DNA:RNA)
# RNA: GGGAGACCGGAAUUCAGAUUGUCCCCUGUUGUUAAAUCCCGUCGUAGCCACCA
# DNA 1: CAATCTGAATTCCGGTCTCCC
# DNA 2: TGGTGGCTACGACGGGATT
# B3: AGGGCAC (DNA:RNA)
# RNA: B2 RNA with C25A, C26G, U27G, U29C, U30A, G31C
# DNA 1: CAATCTGAATTCCGGTCTCCC
# DNA 2: TGGTGGCTACGACGGGATT
# B4: UAGCUUA (DNA:RNA)
# RNA: B2 RNA with C25U, C26A, U27G, G28C, G31A
# DNA 1: CAATCTGAATTCCGGTCTCCC
# DNA 2: TGGTGGCTACGACGGGATT
# B5: GUUAGGG (DNA:RNA)
# RNA: B2 RNA with C25G, C26U, G28A, U29G, U30G
# DNA 1: CAATCTGAATTCCGGTCTCCC
# DNA 2: TGGTGGCTACGACGGGATT
# B6: ACCGGAG (DNA:RNA)
# RNA: B2 RNA with C25A, U27C, U29G, U30A
# DNA 1: CAATCTGAATTCCGGTCTCCC
# DNA 2: TGGTGGCTACGACGGGATT
# B7: AAUUGGC (DNA:RNA)
# RNA: B2 RNA with C25A, C26A, G28U, U29G, U30G, G31C
# DNA 1: CAATCTGAATTCCGGTCTCCC
# DNA 2: TGGTGGCTACGACGGGATT
# B8: ACCACUC (DNA:RNA)
# RNA: B2 RNA with C25A, U27C, G28A, U29C, G31C
# DNA 1: CAATCTGAATTCCGGTCTCCC
# DNA 2: TGGTGGCTACGACGGGATT
# B9: GGCUAUG (DNA:RNA)
# RNA: B1 RNA with C28U, G29A, C30U, A31G
# DNA 1: CAATCTGAATTCCGGTCTCCC
# DNA 2: TGGTGGCTACGACGGGATT
# B10: UGUCAUG (DNA:RNA)
# RNA: B2 RNA with C25U, C26G, G28C, U29A
# DNA 1: CAATCTGAATTCCGGTCTCCC
# DNA 2: TGGTGGCTACGACGGGATT
# B11: UGUCCUG (DNA:RNA)
# RNA: B2 RNA with C25U, C26G, G28C, U29C
# DNA 1: CAATCTGAATTCCGGTCTCCC
# DNA 2: TGGTGGCTACGACGGGATT
# B12: UGUUAUG (DNA:RNA)
# RNA: B2 RNA with C25U, C26G, G28U, U29A
# DNA 1: CAATCTGAATTCCGGTCTCCC
# DNA 2: TGGTGGCTACGACGGGATT
# B13: UGUCAUC (DNA:RNA)
# RNA: B2 RNA with C25U, C26G, G28C, U29A, G31C
# DNA 1: CAATCTGAATTCCGGTCTCCC
# DNA 2: TGGTGGCTACGACGGGATT
# B14: UGUAUCU (DNA:RNA)
# RNA: B2 RNA with C25U, C26G, G28A, U30C, G31U
# DNA 1: CAATCTGAATTCCGGTCTCCC
# DNA 2: TGGTGGCTACGACGGGATT
# B15: UAUGUCG (DNA:RNA)
# RNA: B2 RNA with C25U, C26A, U30C
# DNA 1: CAATCTGAATTCCGGTCTCCC
# DNA 2: TGGTGGCTACGACGGGATT
# B16: GGCUAUC (DNA:RNA)
# RNA: B1 RNA with C28U, G29A, C30U, A31C
# DNA 1: CAATCTGAATTCCGGTCTCCC
# DNA 2: TGGTGGCTACGACGGGATT
# B17: CUGUAUC (DNA:RNA)
# RNA: B2 RNA with C26U, U27G, G28U, U29A, G31C
# DNA 1: CAATCTGAATTCCGGTCTCCC
# DNA 2: TGGTGGCTACGACGGGATT
# B18: CGUCAUG (DNA:RNA)
# RNA: B2 RNA with C26G, G28C, U29A
# DNA 1: CAATCTGAATTCCGGTCTCCC
# DNA 2: TGGTGGCTACGACGGGATT
# B19: UGUUAUC (DNA:RNA)
# RNA: B2 RNA with C25U, C26G, G28U, U29A, G31C
# DNA 1: CAATCTGAATTCCGGTCTCCC
# DNA 2: TGGTGGCTACGACGGGATT
# B20: CGUCCUG (DNA:RNA)
# RNA: B2 RNA with C26G, G28C, U29C
# DNA 1: CAATCTGAATTCCGGTCTCCC
# DNA 2: TGGTGGCTACGACGGGATT
# Target: T1, RBFOX1 RRM RbFoxmut (Fox-RRM*)
# Test: EMSA; HiTS-Eq, 1 nM pool, 10 min; buffer printed only for the single-RNA assays: 10 mM Tris pH 7.5, 150 mM NaCl, 3.4 mM EDTA, 0.001% NP-40, 30 C
# Conditions: tags: His6 N-terminal (pET28a); label: 5' 32P
# Summary of the method: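 A pool of RNA with 7 randomized nucleotides, 5′-radiolabelled and with DNA-annealed flanks, was equilibrated at 1 nM for 10 min in 50 µL with purified RbFox RRM, wild type or mutant, across increasing protein concentrations. Free RNA was separated by 8% native PAGE, excised, reverse-transcribed, barcoded by PCR and sequenced. Relative association constants were obtained from read-count changes of each RNA species versus the control reaction and normalised to the cognate motif.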
row,Binder,binding signal
1,B1,0.107 KA relative to UGCAUGU
2,B2,0.136 KA relative to UGCAUGU
3,B3,0.0707 KA relative to UGCAUGU
4,B4,0.134 KA relative to UGCAUGU
5,B5,0.0712 KA relative to UGCAUGU
6,B6,0.0806 KA relative to UGCAUGU
7,B7,0.114 KA relative to UGCAUGU
8,B8,0.0459 KA relative to UGCAUGU
9,B9,0.405 KA relative to UGCAUGU
10,B10,0.597 KA relative to UGCAUGU
11,B11,0.133 KA relative to UGCAUGU
12,B12,1.04 KA relative to UGCAUGU
13,B13,0.183 KA relative to UGCAUGU
14,B14,0.296 KA relative to UGCAUGU
15,B15,0.133 KA relative to UGCAUGU
16,B16,0.226 KA relative to UGCAUGU
17,B17,0.362 KA relative to UGCAUGU
18,B18,0.275 KA relative to UGCAUGU
19,B19,0.351 KA relative to UGCAUGU
20,B20,0.132 KA relative to UGCAUGU
